Screening data from PubChem.
NIH3T3 tox = Cytotoxic Profiling in NIH 3T3 Cell Line of Diverse Libraries Using Quantitative High-Throughput Screening | NIH 3T3 viability, CellTiter-Glo ATP luminescence, 48-72 h | Potency, µM (series often up to 96.7 µM), actives largely listed as inhibitors | 94,000 compounds, 4.3% hits; further: nearly all actives have a fitted effect of over 55% in size
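ATP-dependent luminescence (CellTiter-Glo) served as the viability signal for NIH 3T3 cells treated with compound for 48 or 72 hr at 37 °C.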
hNpr1 antagonist = Natriuretic polypeptide receptor (hNpr1) antagonism - Primary qHTS; Atrial natriuretic peptide receptor 1 (Homo sapiens), P16066; HEK293 hNpr1 GloSensor cGMP, ANP-stimulated luminescence; Potency, µM (doses to about 46.3 µM), hits mostly inhibitors; 76,000 compounds, 1.6% hits; calls by dose curve; further: nearly all actives have a fitted effect of over 60% in size
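HEK293 cells stably expressing human Npr1 and cGMP GloSensor pGS-40F, loaded 2 h with 2% GloSensor reagent, given compound 30 min at room temperature. Luminescence read before and 20 min after 0.1 nM hNppA.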
FLuc inh-1 = Firefly luciferase inhibition profiling of diverse chemical library using quantitative high-throughput screening | Potency, µM (series often up to 115 µM), most hits filed as inhibitors | purified P. pyralis luciferase, luminescence, biochemical | Luciferin 4-monooxygenase (Photinus pyralis), P08659 | 76,000 compounds, 2.5% hits; further: nearly all actives have a fitted effect of over 65% in size
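FLuc 10nM, D-luciferin 10uM, ATP 10uM, Mg acetate 10mM, Tris acetate pH 7.5, Tween/BSA; cpd qHTS; enzyme added last; CCD luminescence.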
HEK293 tox = Cytotoxic Profiling in HEK 293 Cell Line of Diverse Libraries Using Quantitative High-Throughput Screening. 94,000 compounds, 6.6% hits. HEK 293 viability, ATP luminescence (CellTiter-Glo), 48-72 h. Potency, µM (series often up to 115 µM), usual class: inhibitors; further: nearly all actives have a fitted effect of over 60% in size
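250 HEK 293 cells/well; compound by pintool; incubated 48 or 72 hr at 37 degree Celsius; CellTiter-Glo added, 10 min RT, luminescence imaged.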
GPT2 inh = Primary qHTS assay for inhibitors of Glutamate pyruvate transaminase 2 (GPT2); Alanine aminotransferase 2 (Homo sapiens), Q8TD30; Recombinant GPT2, coupled pyruvate oxidase/HRP Amplex Red fluorescence; Potency, µM (series often up to 57.7 µM), hits mostly inhibitors; 100,000 compounds, 0.25% hits; further: nearly all actives have a fitted effect of over 60% in size
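Inhibition is scored from Amplex Red fluorescence generated when pyruvate oxidase and HRP act on pyruvate released by GPT2. Reactions contain 10ng/uL enzyme, 250uM a-KG and 2mM L-alanine and run 30 min at room temperature.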
FLuc SDR -ATP = Firefly luciferase (FLuc-C-HiBiT) SDR gain of signal screen - without ATP. shares compounds with FLuc inh-1. AID 1963318, 2024. 1,300 compounds, 7.8% hits. Purified FLuc-C-HiBiT, Nano-Glo HiBiT luminescence, no ATP. Potency, µM (titrated, usually from 32.7 µM), hits mostly activators; further: nearly all actives have a fitted effect of over 55% in size
FLuc SDR ATP = Firefly luciferase (FLuc-C-HiBiT) SDR gain of signal screen - plus ATP | 1,300 compounds, 8.7% hits | purified FLuc-C-HiBiT + ATP, HiBiT complementation luminescence | Potency, µM (titrated, usually from 32.7 µM), actives largely listed as activators | AID 1963319, 2024 | shares compounds with FLuc inh-1;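 further: signal reports ligand binding via conformational change of the enzyme rather than luciferase catalysis; nearly all actives have a fitted effect of over 55% in size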
FLuc inh-2 = Firefly luciferase (FLuc-C-HiBiT) enzymatic inhibition screen - Functional assay; Potency, µM (highest dose often 32.7 µM), usual class: inhibitors; AID 1963320, 2024; 1,300 compounds, 42% hits; purified FLuc-C-HiBiT enzyme, luciferin luminescence; shares compounds with FLuc inh-1; further: nearly all actives have a fitted effect of over 70% in size
A number is an active result. Most compounds without a hit are left out; they make up all but 10% or so of the library. Unless noted, the call rests on the fitted dose curve; in most records, active means well fitted curve in the direction sought with a large enough effect; inconclusive means small, poorly fitted or top-dose-only effect, or another doubt; inactive means no such curve, though single readings can be large; an effect the other way counts as inactive or inconclusive.

What do the screens show for `O=C(Nc1cccc(-c2ccc(N3CCOCC3)nn2)c1)Nc1cccc(Cl)c1F`?
NIH3T3 tox: 31.6µM; hNpr1 antagonist: inconclusive; FLuc inh-1: 1.58µM; HEK293 tox: 22.4µM; GPT2 inh: inactive; FLuc SDR -ATP: inactive; FLuc SDR ATP: inactive; FLuc inh-2: 5.56µM

How did O=C1C[C@H]2CC[C@@H](CN1)N2Cc1ccc(OCc2ccccc2)cc1 do in these assays?
NIH3T3 tox: inconclusive; hNpr1 antagonist: inconclusive; FLuc inh-1: 11.2µM; HEK293 tox: inconclusive; GPT2 inh: inactive; FLuc SDR -ATP: inactive; FLuc SDR ATP: inactive; FLuc inh-2: inconclusive

Results for COCCN1CCNc2cc(-c3cccc(N(C)C)c3)ncc2C1 ?
FLuc SDR -ATP: inactive; FLuc SDR ATP: inconclusive; FLuc inh-2: 16µM

How did Cc1ccc(NC(=O)N2CCCC(c3noc(COc4ccccc4)n3)C2)cc1C (centres undefined) do in these assays?
NIH3T3 tox: inconclusive; hNpr1 antagonist: inactive; FLuc inh-1: 4µM; HEK293 tox: inconclusive; GPT2 inh: inactive; FLuc SDR -ATP: inactive; FLuc SDR ATP: inactive; FLuc inh-2: 8.8µM

Results for Cc1ccc(NC(=O)c2ncn(-c3ccccc3)n2)cc1Cl ?
FLuc SDR -ATP: inactive; FLuc SDR ATP: inactive; FLuc inh-2: inconclusive

Results for CC(C)c1nc2c(c(-c3ccc(O)cc3)n1)CCN(Cc1ccccn1)CC2 ?
NIH3T3 tox: inactive; hNpr1 antagonist: inactive; FLuc inh-1: inactive; HEK293 tox: inactive; GPT2 inh: inactive; FLuc SDR -ATP: inactive; FLuc SDR ATP: inactive; FLuc inh-2: inactive

How did COc1ccc(-c2nnc(SC(C)C(=O)O)o2)cc1 (centres undefined) do in these assays?
FLuc SDR -ATP: inconclusive; FLuc SDR ATP: inconclusive; FLuc inh-2: inconclusive

How did COc1ccccc1-c1ccc(C(=O)N2CCC(NC(=O)c3ccc(Cl)nc3)CC2)cc1 do in these assays?
NIH3T3 tox: inconclusive; HEK293 tox: inconclusive; GPT2 inh: inactive

How did c1ccc(-c2noc(-c3ccc4ccccc4c3)n2)cc1 do in these assays?
FLuc SDR -ATP: inactive; FLuc SDR ATP: inconclusive; FLuc inh-2: 0.7µM

Results for Cc1ccc2oc([C@H]3CCN(Cc4cccs4)C3)nc2c1 ?
NIH3T3 tox: inconclusive; hNpr1 antagonist: inactive; FLuc inh-1: 10µM; HEK293 tox: 100µM; GPT2 inh: inactive; FLuc SDR -ATP: inactive; FLuc SDR ATP: inactive; FLuc inh-2: inconclusive

How did COc1ccc(-c2nc3ccccc3s2)cc1NC(=O)c1ccc(F)cc1 do in these assays?
FLuc SDR -ATP: inactive; FLuc SDR ATP: inactive; FLuc inh-2: inactive

How did Cc1ccc(Cn2cc(-c3ccncc3)cc2C(=O)O)cc1 do in these assays?
NIH3T3 tox: inconclusive; hNpr1 antagonist: inactive; FLuc inh-1: inactive; HEK293 tox: inactive; GPT2 inh: inactive; FLuc SDR -ATP: inactive; FLuc SDR ATP: inactive; FLuc inh-2: inactive

What do the screens show for `CCOC(=O)[C@@H]1CN(C(=O)c2ccc(-c3cccs3)s2)[C@H]2c3cccc(F)c3O[C@@H]12`?
NIH3T3 tox: inconclusive; HEK293 tox: inactive

What do the screens show for `CN1C[C@@H](NC(=O)c2ccc3ccccc3c2)C[C@H]1c1nc(-c2ccc3c(c2)OCO3)no1`?
NIH3T3 tox: inactive; hNpr1 antagonist: inactive; FLuc inh-1: inactive; HEK293 tox: inconclusive; GPT2 inh: inactive

What do the screens show for `O=C(NCC(F)(F)F)c1ccc2nnc(-c3cncc(Cl)c3)n2c1`?
NIH3T3 tox: inactive; HEK293 tox: inactive; GPT2 inh: inconclusive

What do the screens show for `CC(C)(C)NC(=O)C[C@@H]1CCNC[C@@H]1Cc1cc(-c2ccc(F)cc2)on1`?
NIH3T3 tox: inconclusive; hNpr1 antagonist: inactive; FLuc inh-1: inactive; HEK293 tox: inconclusive; GPT2 inh: inconclusive

Results for CC(=O)N1CCN(C(=O)c2cccc(-c3ccccn3)c2)CC1 ?
NIH3T3 tox: inactive; HEK293 tox: inactive; GPT2 inh: inactive

Results for CC(C)c1nc2c(c(-c3ccc(O)cc3)n1)CN(Cc1ccccc1)CC2 ?
NIH3T3 tox: inactive; hNpr1 antagonist: inactive; FLuc inh-1: inactive; HEK293 tox: inconclusive; GPT2 inh: inactive; FLuc SDR -ATP: inactive; FLuc SDR ATP: inactive; FLuc inh-2: inactive

Results for CCc1cccc(NC(=O)c2cc(-c3ccc[nH]3)n[nH]2)c1 ?
NIH3T3 tox: inactive; hNpr1 antagonist: inactive; FLuc inh-1: 8.91µM; HEK293 tox: inactive; GPT2 inh: inactive; FLuc SDR -ATP: inactive; FLuc SDR ATP: inactive; FLuc inh-2: inconclusive

What do the screens show for `COc1ccc(NC(=O)N2CCc3c(C(=O)N(C)C)cccc32)cc1`?
NIH3T3 tox: inconclusive; hNpr1 antagonist: 4µM; FLuc inh-1: 0.25µM; HEK293 tox: inconclusive; GPT2 inh: inactive; FLuc SDR -ATP: inconclusive; FLuc SDR ATP: 0.16µM; FLuc inh-2: 0.11µM

How did CC(=O)N1Cc2ccccc2CC2(CCCN(C)C2)C1 (centres undefined) do in these assays?
NIH3T3 tox: inactive; HEK293 tox: inactive; GPT2 inh: inactive

What do the screens show for `Fc1ccccc1-c1cnc2n[nH]c(-c3ccc4c(c3)OCO4)c2n1`?
NIH3T3 tox: inactive; hNpr1 antagonist: inactive; FLuc inh-1: inactive; HEK293 tox: inconclusive; GPT2 inh: inactive

How did COCCc1noc(-c2ccccc2OC2CN(C(=O)c3ccccc3OC)C2)n1 do in these assays?
NIH3T3 tox: inactive; hNpr1 antagonist: inactive; FLuc inh-1: inactive; HEK293 tox: inactive; GPT2 inh: inactive

How did Cc1cccc(NC(=O)c2cc(-c3ccc4c(c3)OCCO4)on2)c1 do in these assays?
FLuc SDR -ATP: 5µM; FLuc SDR ATP: inconclusive; FLuc inh-2: 0.44µM

How did CCn1cc(-c2ccc(C)cc2)cc1C(=O)O do in these assays?
NIH3T3 tox: inactive; hNpr1 antagonist: inactive; FLuc inh-1: inconclusive; HEK293 tox: inconclusive; GPT2 inh: inactive; FLuc SDR -ATP: inactive; FLuc SDR ATP: inactive; FLuc inh-2: inactive

What do the screens show for `CN(C)CCNC(=O)c1nc2nc(-c3ccccc3)c(Cl)cc2n1C`?
NIH3T3 tox: inconclusive; hNpr1 antagonist: inactive; FLuc inh-1: inactive; HEK293 tox: inactive; GPT2 inh: inactive
